High-throughput results (PubChem BioAssay)
In the library only some 4.6% were active in any assay of this set; here they are far more common.
HSF1 activator = increases HSF-1 driven luciferase reporter signal | AID 504408 | NIH3T3-HGL HSF-1 luciferase reporter, MG132, 8 h; 100% = twice DMSO control signal | activation, % at 9 µM | 300,000 tested, 1.7% active;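 active = mean replicate activation of at least 50% with a set share of replicates each reaching 50%; inconclusive = only one of those two conditions met; inactive = mean below 50% and too few replicates reaching it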
AHR activator = activates the human aryl hydrocarbon receptor | 320,000 tested, 2.5% active | activation, % at 5 µM | AHR-responsive luciferase reporter cells, luminescence | P35869; in the data active = activation above about 47%
FXN GAA850 act = increases GAA850 frataxin promoter reporter activity | AID 540364 | activation, % at 6 µM | 360,000 tested, 0.56% active | HEK293 lucGAA850 FXN promoter luciferase reporter, 24 h; percent of 10 µM SAHA response;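 active = activation above the average of all compounds screened plus 3 SD, cutoff fixed separately per campaign, cut at about 7.5% in these data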
HSF1 inhib = HSF1 inhibition; activity change, negative = inhibition, % at 7.5 µM (by protocol); 300,000 tested, 0.77% active; NIH3T3-HGL HSE-luciferase, MG132-induced, luminescence 8 h; active compounds read low;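 active = more than half of replicate wells show activity change below -50%, luminescence cut by over half; inconclusive = some wells, but at most half, below -50%; inactive = no replicate well below -50%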;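 also: luciferase reports HSF-1 transcriptional activity via heat shock element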
Hits are given with their value; . = inactive; ? = inconclusive; / = not tested or not shown.

SMILES	HSF1 activator	AHR activator	FXN GAA850 act	HSF1 inhib
CC(=O)c1ccc(NC(=O)C2CCCN(S(=O)(=O)c3ccc(-n4cnnn4)cc3)C2)cc1 (centres undefined)	.	.	.	.
C=C(c1ccc(OC)cc1)c1ccc(OC)cc1	.	.	.	.
O=C(Nc1ccc2c(c1)OCO2)c1cc(-c2cccnc2)nc2ccccc12	.	47	.	.
CCCOc1ccc(C(=O)NC(=S)Nc2nc3ccccc3s2)cc1	.	82	.	.
O=C1COc2ccc(-c3csc(NCC4CCCO4)n3)cc2N1 (centres undefined)	.	77.5	.	.
O=C(NNC(=S)NCC1CCCO1)c1cc(Br)ccc1Cl (centres undefined)	.	.	.	.
CCOC(=O)c1cnc2ccccc2c1Nc1ccc2c(c1)OCCO2	.	.	.	-61
S=C(c1ccccc1)N1CCSCC1	.	.	.	.
O=C(NC(=S)Nc1ccc(N2CCCCC2)cc1)c1ccc2c(c1)OCCO2	.	.	.	-61
COc1ccc(NC(=O)C2CCCN2S(=O)(=O)c2ccc3c(c2)CCC(=O)N3)cc1 (centres undefined)	.	.	.	.
COC(=O)c1c(C)[nH]c(O)c1C=Nc1ccc(C(C)C)cc1	.	90	.	.
CN(C)c1ccc(C(CNC(=O)c2ccccc2F)c2c[nH]c3ccccc23)cc1 (centres undefined)	.	.	.	.
N/C(=N\OC(=O)COc1ccc(Cl)cc1Cl)c1cccnc1	93	.	.	.
O=C1c2ccccc2C(=O)N1CCCN1C(=O)c2ccccc2C1=O	/	/	.	/
Cc1ccc(C=Nc2ccccc2C(N)=O)o1	60.1	.	.	.
O=c1[nH]c2ccccc2nc1-c1ccc(Cl)cc1	59	76	.	.
CCCCSCCCNC(=O)c1ccc(CS(=O)(=O)c2ccccc2OC)o1	.	.	.	.
COc1ccc(-n2nnc3c(SCC(=O)NCc4ccco4)ncnc32)cc1	.	.	.	.
CCCn1cc(SCC(=O)Nc2ccc3c(c2)OCO3)c2ccccc21	.	73	.	.
O=C(NNC1=C(C(=O)C(F)(F)F)CCC1)c1ccccc1O	.	.	.	.
NC(CSCc1cccc(Br)c1)C(=O)O (centres undefined)	78.6	.	.	.
COC(=O)CN1C(=O)Nc2ccc(C)cc2C1c1ccccc1 (centres undefined)	.	.	.	-70
CCCCOCCCN1CC(=O)N2[C@@H](Cc3c([nH]c4ccccc34)C2(C)C)C1=O	69.7	.	.	.
Cc1ccnc(NS(=O)(=O)c2ccc(NS(C)(=O)=O)cc2)n1	.	.	.	.
CC(C)c1ccc2c(c1)[C@H]1OCC[C@H]1[C@@H](c1cccs1)N2	122.0	70.3	.	.
SMILES	HSF1 activator	AHR activator	FXN GAA850 act	HSF1 inhib
COc1ccc(C(=O)Nc2ccc(-c3nnn(CC(=O)N4CCN(C(=O)c5ccco5)CC4)n3)cc2)cc1	.	.	.	.
Clc1ccc2[nH]c3c(NCC4CCCO4)ncnc3c2c1 (centres undefined)	.	76	/	.
C=CCSc1nc2sc3c(c2c(=O)n1CC)CCc1ccccc1-3	.	56	.	.
COc1cccc(/C=N/NC(=S)NCCc2ccccc2)c1OC	.	/	.	.
CCOC(=O)CNC(=O)CSc1ncnc2c1nnn2-c1ccc(F)cc1	95	.	.	.
COc1ccc(C(=O)Nc2nc(-c3cccs3)cs2)cc1	.	.	.	.
Cc1oc2c(cc(NS(=O)(=O)c3ccc(C(C)C)cc3)c3ccccc32)c1C(=O)O	.	.	.	.
N#Cc1c(SCc2ccccc2)nc(N2CCOCC2)c2c1CCCC2	/	.	.	/
O=C(CC1C(=O)NCCN1Cc1cccc(Oc2ccccc2)c1)NCCc1ccccn1 (centres undefined)	.	.	.	.
O=C(c1ccccc1F)N1CCN(c2ncccn2)CC1	.	.	.	.
CCN(CC(=O)Nc1c(F)cccc1F)C(=O)c1cc([N+](=O)[O-])ccc1N1CCOCC1	.	.	.	.
COc1ccc(NC(=O)c2[nH]c(C)c(C(C)=O)c2C)cc1Cl	.	.	.	.
CC(=O)CSc1nc2c(c(=O)[nH]c(=O)n2C)n1Cc1cccc(Br)c1	58	.	.	.
O=C(/C=C/c1ccco1)NC(=S)Nc1nc(-c2ccc(Cl)cc2)cs1	63	.	.	.
CC(C)NC(=O)NC(=O)COc1ccc(Br)cc1Br	87	.	.	.
O=C(COC(=O)c1c[nH]c2ccccc12)Nc1ccccc1	/	.	.	/
O=C(NCC1CCCO1)c1cc2c([nH]c3ccccc32)c(-c2cccc(Br)c2)n1 (centres undefined)	.	.	.	.
COC(=O)N/N=C/c1cc(Cl)cc(Cl)c1OCc1ccccc1	.	62	.	.
CCOC(=O)CSc1nc(-c2ccncc2)ccc1C#N	64	.	.	.
O=C(NCCCn1ccnc1)/C(=C/c1ccco1)NC(=O)c1ccccc1	61.5	.	.	.
c1ccc2c(c1)[nH]c1c(N3CCCC3)ncnc12	.	64.7	.	.
O=C(CCCn1c(=S)[nH]c2cc3c(cc2c1=O)OCO3)NCc1ccco1	55	.	.	.
Cc1ccc2cc3cc(C(=O)NCCC(C)C)oc3nc2c1	.	.	.	.
CCn1cnc2c(NCCc3cccnc3)nc(C#N)nc21	/	71	.	/
CCOC(=O)c1c(CN2CCC(C)CC2)n(C)c2cc(Br)c(OC)cc12	94	.	.	.
SMILES	HSF1 activator	AHR activator	FXN GAA850 act	HSF1 inhib
CN(C)c1cccc(C(=O)Nc2cccc(F)c2)c1	.	.	.	.
Cc1ccc(N/N=C/c2ccc(N3CCOCC3)cc2)cc1C	.	.	.	.
CCCn1c(N)c(Sc2ccc(C)cc2)c(=O)n(CCC)c1=O	73	.	.	.
O=C(Nc1ccccc1)c1ccc2c(c1)OCCO2	.	.	.	.
CCOc1ccc(CCNC(=O)c2nn(C)c3c2CS(=O)(=O)c2ccccc2-3)cc1	.	.	.	-53.1
O=C(NC(=S)Nc1nc2c(s1)CSc1ccccc1-2)c1ccccc1	.	69.4	.	.
Cc1ccc(OCCNCC(O)COc2ccccc2)cc1 (centres undefined)	.	65.8	.	.
Cc1cc(N2CCN(c3ccccc3)CC2)nc(-c2ccccc2O)n1	.	78	.	.
Cc1occc1C(=O)N/N=C/C(Br)=C/c1ccccc1	314	.	.	.
C/C(=N\Nc1ccccc1[N+](=O)[O-])c1ccccc1O	.	.	.	.
CCN(Cc1ccc2c(c1)OCO2)C(=O)CSc1nc(C)nc2sc(C)c(C)c12	/	.	.	/
c1ccc(-c2cc3c(nn2)CCc2nonc2-3)cc1	.	57	.	.
COc1ccccc1-c1nc(-c2ccc(Br)cc2)no1	55	64	.	.
